Among the test systems are SR leukemia; RPMI-8226 leukemia; OVCAR-8 ovarian; OVCAR-5 ovarian; OVCAR-4 ovarian; SK-OV-3 ovarian; IGROV1 ovarian; HS 578T breast; NCI/ADR-RES ovarian; OVCAR-3 ovarian.
Holding throughout (experiment): NCI-60 one-dose screen, 48 h (100 = growth as untreated, 0 = no growth, -100 = all killed)
Common to all, as to conditions: 10 µM

This is part of a sample that, as a whole, favours compounds with a hit. Of some 83,000 tested, about 20% had one in any assay.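 For each line, cells grew in 96-well plates with the test compound present at a single concentration for 48 hours.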 Values without a mark were called inactive. Activity calls are given as the source filed them. How the source made its calls: active means growth percent below 10; inactive means the rest.

For the compound `c1ccc2c(c1)Cc1ccccc1N2CCN1CCCCC1`, the growth with SR leukemia is 94.1%; with RPMI-8226 leukemia, 87.2%; in the assay with OVCAR-8 ovarian, 91.2%; in the assay on OVCAR-5 ovarian it was 96.6%; with OVCAR-4 ovarian, 95.2%; in the assay with SK-OV-3 ovarian it was 88.8%. The growth in the assay on IGROV1 ovarian was 83.5%; in the assay on HS 578T breast, 113%; in the assay with NCI/ADR-RES ovarian, 88.5%.

On to `N#Cc1cnn(C(=O)c2nn(-c3ccc(Cl)cc3)cc2O)c1N`, for which the growth was -35.5% (active) in the assay on SR leukemia; -37% (active) in the assay on RPMI-8226 leukemia; 10.1% in the assay with OVCAR-8 ovarian; 30.6% in the assay on OVCAR-5 ovarian; 18.8% in the assay with OVCAR-4 ovarian; 8.44% (active) with SK-OV-3 ovarian. The growth is 12.5% in the assay on IGROV1 ovarian, 75.9% with HS 578T breast and 3.25% (active) with NCI/ADR-RES ovarian.

Turning to `S=C1N(c2ccccc2)CN(C2CCCCC2)CN1c1ccccc1`, the growth with SR leukemia is 102%; in the assay on RPMI-8226 leukemia, 103%; in the assay with OVCAR-8 ovarian, 75%; in the assay with OVCAR-5 ovarian, 104%; in the assay on OVCAR-4 ovarian it was 96.5%; in the assay on SK-OV-3 ovarian it was 117%. For the same compound, the growth in the assay with IGROV1 ovarian is 95.9%; in the assay on HS 578T breast, 63.2%; in the assay on NCI/ADR-RES ovarian, 103%.

For `O=C1C=C(Nc2cccc(Br)c2)c2ccccc2C1=O`, the growth was 56.8% in the assay on SR leukemia; 63.1% in the assay with RPMI-8226 leukemia; 69.5% in the assay on OVCAR-8 ovarian; 73.1% in the assay on OVCAR-5 ovarian; 77.6% with OVCAR-4 ovarian; 25.7% in the assay with SK-OV-3 ovarian. The growth with OVCAR-3 ovarian is 38.9%; with HS 578T breast it was 38.5%; in the assay on NCI/ADR-RES ovarian it was 71.1%.

Consider `COc1cc(NC(=O)C2=C(N3CCOCC3)/C(=C/c3ccc(Cl)cc3)CC2)cc(OC)c1OC`, for which the growth in the assay on SR leukemia was 35.1%; with RPMI-8226 leukemia it was 33.2%; in the assay with OVCAR-8 ovarian it was 72.7%; in the assay with OVCAR-5 ovarian, 103%; in the assay on OVCAR-4 ovarian, 83.2%; with SK-OV-3 ovarian, 114%. Moreover, the growth is 85.9% in the assay with OVCAR-3 ovarian, 95.2% with HS 578T breast and 72.5% in the assay with NCI/ADR-RES ovarian.

Regarding `CCOc1ccccc1/C=N\N=C\c1ccccc1O`, the growth in the assay on SR leukemia was 80.6%; in the assay on RPMI-8226 leukemia, 100%; with OVCAR-8 ovarian, 107%; in the assay with OVCAR-5 ovarian it was 120%; in the assay on OVCAR-4 ovarian, 112%; with SK-OV-3 ovarian it was 95.7%. The growth in the assay on IGROV1 ovarian is 95.8%; in the assay on HS 578T breast, 110%; in the assay with NCI/ADR-RES ovarian, 99.9%.

Take `CN(C)CCC1(c2ccccc2)CCN(C)C1=O` (stereo not drawn): the growth in the assay with SR leukemia was 112%; in the assay on RPMI-8226 leukemia it was 108%; with OVCAR-8 ovarian, 104%; with OVCAR-5 ovarian, 107%; with OVCAR-4 ovarian it was 113%; with SK-OV-3 ovarian, 100%. In addition, the values for the growth in the assay with IGROV1 ovarian, with HS 578T breast and in the assay with NCI/ADR-RES ovarian were 109%, 108% and 103%, respectively.

For `Brc1ccc2c(c1)-c1ccccc1C1=NCCN12`, the growth was -0.353% (active) with SR leukemia; 1.99% (active) with RPMI-8226 leukemia; -11.3% (active) in the assay on OVCAR-8 ovarian; -8.25% (active) in the assay with OVCAR-5 ovarian; 0.91% (active) with OVCAR-4 ovarian; -3.44% (active) in the assay on SK-OV-3 ovarian. Also, the results for the growth in the assay on IGROV1 ovarian, with HS 578T breast and with NCI/ADR-RES ovarian were 27.1%, 37% and -18% (active), respectively.

Regarding `Nc1nc(Cn2c(-c3nonc3N)nc3ccccc32)nc(N2CCCCC2)n1`, the growth was 58.9% in the assay on SR leukemia; 68% in the assay on RPMI-8226 leukemia; 93.2% with OVCAR-8 ovarian; 109% in the assay with OVCAR-5 ovarian; 107% in the assay with OVCAR-4 ovarian; 79.1% in the assay on SK-OV-3 ovarian. The growth in the assay on OVCAR-3 ovarian was 95.6%; in the assay on HS 578T breast it was 97.2%; with NCI/ADR-RES ovarian it was 83.3%.

For `COc1ccc(Cl)cc1Nc1nc(C(F)(F)F)ccc1C(=O)N/N=C/c1cc(OC)c(OC)c(OC)c1`, the growth in the assay on SR leukemia was 14.1%; with RPMI-8226 leukemia it was 23%; in the assay on OVCAR-8 ovarian, 53.2%; with OVCAR-5 ovarian, 62.4%; in the assay with OVCAR-4 ovarian it was 23.7%; in the assay with SK-OV-3 ovarian, 34.9%. Further, the growth with OVCAR-3 ovarian was 10.2%; in the assay on HS 578T breast, -11.3% (active); in the assay on NCI/ADR-RES ovarian it was 0.977% (active).

As to `CCN1CC(CCN2CCOCC2)C(C(c2ccccc2)c2ccccc2)C1=O` (stereo not drawn), the growth with SR leukemia was 94%; in the assay on RPMI-8226 leukemia, 113%; in the assay on OVCAR-8 ovarian it was 99.9%; with OVCAR-5 ovarian, 110%; with OVCAR-4 ovarian, 113%; in the assay on IGROV1 ovarian, 127%. In addition, the growth in the assay on OVCAR-3 ovarian is 112%; in the assay on HS 578T breast, 104%; with NCI/ADR-RES ovarian, 98.8%.

With `CC(C)c1ccc(C(C)C(=O)N(CC2=C(C(C)c3ccccn3)c3ccccc3C2)C(C)C)cc1` (stereo not drawn), the growth was 24.2% in the assay on SR leukemia; 14.6% with RPMI-8226 leukemia; 46.6% in the assay on OVCAR-8 ovarian; 64.7% in the assay on OVCAR-5 ovarian; 30.2% in the assay on OVCAR-4 ovarian; 29.7% in the assay on OVCAR-3 ovarian. Besides, the growth in the assay on HS 578T breast is 47.4%; in the assay with NCI/ADR-RES ovarian it was 24.2%.

Turning to `COc1ccc(C(=O)N/N=C/c2cc(C(F)(F)F)ccc2Cl)cc1`, the growth is 102% in the assay on SR leukemia; 121% with RPMI-8226 leukemia; 102% with OVCAR-8 ovarian; 95.5% in the assay with OVCAR-5 ovarian; 91.7% in the assay with OVCAR-4 ovarian; 106% in the assay with IGROV1 ovarian. For the same compound, the growth with HS 578T breast is 92.6%; in the assay on NCI/ADR-RES ovarian it was 90.9%.

As for `N#Cc1c(-c2ccc(Cl)cc2)csc1NC(=O)Nc1ccc(Cl)c(C(F)(F)F)c1`, the growth in the assay with SR leukemia was -15.1% (active); in the assay on RPMI-8226 leukemia, 1.61% (active); in the assay on OVCAR-8 ovarian, 23%; in the assay on OVCAR-5 ovarian it was 60.2%; in the assay on OVCAR-4 ovarian it was -26.4% (active); with IGROV1 ovarian it was 22.1%. Further, the growth with OVCAR-3 ovarian is -19.7% (active); in the assay with HS 578T breast it was 29.6%; with NCI/ADR-RES ovarian it was 8.74% (active).

For the compound `COC(=O)C1(O)NC(=C(C#N)C#N)C(C#N)=C1C(=O)c1ccc(OC)c(OC)c1` (stereo not drawn), the growth in the assay with SR leukemia was 89.7%; in the assay on RPMI-8226 leukemia, 90.1%; with OVCAR-8 ovarian, 92%; in the assay on OVCAR-5 ovarian it was 111%; with OVCAR-4 ovarian, 118%; in the assay with IGROV1 ovarian, 101%. In addition, the growth was 107% in the assay on OVCAR-3 ovarian, 95.9% in the assay with HS 578T breast and 106% in the assay with NCI/ADR-RES ovarian.
